Assay results from PubChem BioAssay AID1159580 (chemical genetic matrix, 2015).
The whole screen tested about 5,500 compounds, of which about 2,000 (36%) were called active. Another 18% or so got no clear call; they are omitted. Rule as the data show it: active = normalized growth mostly below about 0.91 (no sharp cut-off); inconclusive = no clear call, values can overlap the other calls; inactive = mostly above about 0.92. The list shows a part of the results.

Test: chemical genetic growth profiling, strain panel (AID 1159580);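 also: tested at 20 µM; growth read once vehicle control cultures reached saturation at 30 °C; 1 = growth at the plate median or of vehicle wells; lower values mean less growth of the strain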
Settings: growth OD
[1] = S. cerevisiae deletion strains, locus YAL013W, strain DEP1, stronger effect = lower value
[2] = S. cerevisiae deletion strains, locus YBR229C, strain ROT2, stronger effect = lower value
[3] = S. cerevisiae deletion strains, locus YDL101C, strain DUN1, stronger effect = lower value
[4] = S. cerevisiae deletion strains, locus YDR150W, strain NUM1, stronger effect = lower value
[5] = S. cerevisiae deletion strains, locus YEL061C, strain CIN8, stronger effect = lower value
[6] = S. cerevisiae deletion strains, locus YGR078C, strain PAC10, stronger effect = lower value
[7] = S. cerevisiae deletion strains, locus YHR030C, strain SLT2, stronger effect = lower value
[8] = S. cerevisiae deletion strains, locus YHR087W, strain rtc3, stronger effect = lower value
[9] = S. cerevisiae deletion strains, locus YJR043C, strain POL32, stronger effect = lower value
[10] = S. cerevisiae deletion strains, locus YJR075W, strain HOC1, stronger effect = lower value
[11] = S. cerevisiae deletion strains, locus YLR039C, strain RIC1, stronger effect = lower value
[12] = S. cerevisiae deletion strains, locus YLR058C, strain SHM2 (second series), stronger effect = lower value
[13] = S. cerevisiae deletion strains, locus YLR085C, strain ARP6, stronger effect = lower value
[14] = S. cerevisiae deletion strains, locus YLR262C, strain YPT6, stronger effect = lower value
[15] = S. cerevisiae deletion strains, locus YML094W, strain GIM5, stronger effect = lower value
[16] = S. cerevisiae deletion strains, locus YMR219W, strain ESC1, stronger effect = lower value
[17] = S. cerevisiae deletion strains, locus YMR263W, strain SAP30, stronger effect = lower value
[18] = S. cerevisiae deletion strains, locus YNL128W, strain TEP1, stronger effect = lower value
[19] = S. cerevisiae deletion strains, locus YNL153C, strain GIM3, stronger effect = lower value
[20] = S. cerevisiae deletion strains, locus YNL298W, strain CLA4 (second series), stronger effect = lower value
[21] = S. cerevisiae deletion strains, locus YNL322C, strain KRE1, stronger effect = lower value
[22] = S. cerevisiae deletion strains, locus YNR030W, strain Alg12, stronger effect = lower value
[23] = S. cerevisiae deletion strains, locus YPL055C, strain LGE1, stronger effect = lower value
[24] = S. cerevisiae deletion strains, locus YPL241C, strain CIN2, stronger effect = lower value
[25] = S. cerevisiae deletion strains, locus YPR135W, strain CTF4, stronger effect = lower value

Measured: normalized growth

COc1ccc(-n2c(-c3ccc(C)cc3)csc2=N)cc1
inactive: [1] 0.996 | [2] 1 | [3] 1 | [4] 1.02 | [5] 0.97 | [6] 1 | [7] 1.05 | [8] 0.995 | S. cerevisiae deletion strains, locus YJL187C, strain SWE1, stronger effect = lower value 0.985 | [9] 1.01 | [10] 1.01 | [11] 1.01 | [12] 1 | [13] 0.918 | [14] 1 | [15] 0.996 | [16] 1.01 | [17] 1.03 | S. cerevisiae deletion strains, locus YMR307W, strain GAS1, stronger effect = lower value 1.03 | [18] 0.992 | [19] 1.03 | [20] 0.983 | [21] 1 | [22] 0.988 | [23] 1.03 | [24] 1.01 | [25] 1.24 | S. cerevisiae strains, strain wild type, stronger effect = lower value 0.994

COc1ccc(-c2ccc(C=C(C#N)C#N)s2)cc1
inactive: [1] 0.946 | S. cerevisiae deletion strains, locus YCL061C, strain MRC1, stronger effect = lower value 0.95 | [3] 0.95 | [4] 0.967 | [5] 0.922 | [7] 0.943 | [8] 0.939 | [9] 0.958 | [10] 1.01 | [12] 0.971 | [13] 0.912 | [14] 0.832 | [15] 0.899 | [16] 0.969 | [17] 0.974 | [18] 0.977 | [19] 0.938 | [20] 0.895 | [21] 0.964 | [22] 0.903 | [23] 0.932 | [24] 1.07 | [25] 0.948
active: [2] 0.918 | [6] 0.925 | [11] 0.757
